PubChem BioAssay AID743395 (Broad Institute, 2014)
Screen size: about 1,200 compounds; about 480 (40%) were called active. How the calls were made is not given here. So high a share suggests a set chosen from earlier hits. Only a sample is shown. Potency and affinity values are given separately.

Assay: HepG2 cell cytotoxicity, dose response, cytotoxicity control, CellTiter-Glo luminescence, cherry-pick, set 2 (AID 743395);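 further: 0% = neutral control wells and -100% = positive control wells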
Settings: HepG2 viability, CellTiter-Glo ATP luminescence, 72 h; series mostly up to 26 µM; activity change, negative = cytotoxicity: at the top concentration

| SMILES | activity change, negative = cytotoxicity |
| --- | --- |
| CCOC(=O)c1[nH]c(C)c(/C(O)=C2\C(=O)C(=O)N(CCCN3CCOCC3)C2c2cccs2)c1C (stereo not given) | 10.2% (inactive) |
| CC(C)CC1Nc2ncnc(N3CCN(c4ccccn4)CC3)c2N(Cc2ccc(Br)cc2)C1=O (stereo not given) | -0.413% (inactive) |
| COc1ccc(-n2nnnc2C(c2ccccc2)N2CCN(C/C=C/c3ccccc3)CC2)cc1 (stereo not given) | -7.14% (inactive) |
| O=C(NNC(=O)c1ccncc1)Nc1ccc(Cl)cc1 | 10.9% (inactive) |
| CCN1C(=O)[C@H]2[C@@H](c3ccc(-c4ccc(Cl)c(Cl)c4)cc3)N[C@@](C)(C(=O)OC)[C@H]2C1=O | -4.63% (inactive) |
| NC(=O)CC(NC(=O)Cc1ccc(Br)cc1)c1ccc(NC2CC3CCC2C3)c([N+](=O)[O-])c1 (stereo not given) | -30.8% (inactive) |
| CN(C)/C=C1\C=C2C(=O)c3ccccc3N2C1=O | -9.76% (inactive) |
| CC(O)CNc1nc(N)[nH]c(=O)c1N=Nc1ccccc1 (stereo not given) | 9.61% (inactive) |
| CCC(C(=O)OCC(=O)C1(O)CCC2C3CCC4=CC(=O)CCC4(C)C3C(O)CC21C)C(C)C (stereo not given) | -8.94% (inactive) |
| OC[C@@H]1[C@@H](c2ccccc2)C2(CN(Cc3ccccc3F)C2)N1Cc1ccccc1F | -2.23% (inactive) |
| NC(=O)c1cc(Cl)ccc1OCC(=O)NC1CC1 | -6.69% (inactive) |
| O=C(c1ccccc1F)N1CC[C@@H]2[C@H](CO)Nc3ccc(Br)cc3[C@@H]21 | -27.6% (inactive) |
| COc1ccc(C#Cc2ccc3c(c2)[C@@H]2[C@@H](CCN2C(=O)c2cccc(F)c2)[C@@H](CO)N3)cc1 | -3.32% (inactive) |
| O=C(NCc1nnnn1-c1ccc(Cl)cc1)C(=O)c1c[nH]c2ccccc12 | 0.083% (inactive) |
| COc1ccc(NC(=O)N[C@@H]2CC[C@@H](CCn3cc(-c4ccc(F)cc4)nn3)O[C@@H]2CO)cc1 | 9.05% [at 23.5 µM] (inactive) |
| NNC(=O)c1[nH]c2ccc(Cl)cc2c1-c1ccccc1 | -17.7% (inactive) |
| O=C(NC(Cc1ccccc1)C(=O)N1CCN(S(=O)(=O)c2ccccc2F)CC1)c1ccccc1 (stereo not given) | -13.5% (inactive) |
| CC1CN(S(=O)(=O)c2cccc(C(=O)Nc3cc(Cl)ccc3N3CCOCC3)c2)CC(C)O1 (stereo not given) | -14.3% (inactive) |
| CC(C)(C)C(=O)OCc1nc(-c2ccc(O)c(O)c2)cs1 | -8.53% (inactive) |
| CO[C@@H](CN(C)S(=O)(=O)c1ccc(C)cc1)[C@H](C)CN([C@H](C)CO)S(=O)(=O)c1cccc(Cl)c1 | 7.18% (inactive) |
| COc1ccc(CNC(=O)c2cc3c(c(-c4cccc(-c5ccc(C#N)cc5)c4)n2)[C@@H](CCO)N([S@](=O)C(C)(C)C)C3)cc1 | -9.63% [at 23.5 µM] (inactive) |
| COc1cccc(C(=O)c2c[nH]c(C(=O)NCCCN3CCOCC3)c2)c1 | -0.29% (inactive) |
| CC(Sc1nc2ccccc2c(=O)n1C)C(=O)Nc1ccc2c(c1)OCCO2 (stereo not given) | -2.36% (inactive) |
| c1ccc(CCN(Cc2ccccc2)Cc2nc(C3CC3)no2)cc1 | -4.04% (inactive) |
| O=C(CCN1CCCCC1)N1CCc2c([nH]c3ccccc23)C1c1cccnc1 (stereo not given) | 0.121% (inactive) |

| SMILES | activity change, negative = cytotoxicity |
| --- | --- |
| COc1ccc(OC)c(N/C(N)=N/c2nc(C)cc(C)n2)c1 | -5.35% (inactive) |
| COc1cc(C(O)CO)ccc1OS(=O)(=O)O (stereo not given) | -16.3% (inactive) |
| COc1ccc2c(c1OC)OCC2C (stereo not given) | -0.236% (inactive) |
| Cc1cc(C)nc(N(C#N)Cc2cccc(Cl)c2)n1 | -20.8% (inactive) |
| CCOc1ccc(C(=O)NCC(=O)NNC(=O)c2cc(C)oc2C)cc1OCC | 3.23% (inactive) |
| Cc1cccc(C(=O)OCC(=O)NC(C)C2CC3CCC2C3)c1O (stereo not given) | -11.9% (inactive) |
| Cc1ccc(-n2cc(-c3ccccc3)c3c(N4CCOCC4)ncnc32)cc1 | 16.3% (inactive) |
| O=C(C(Cc1ccccc1)n1cccc1)N1CCCCC1 (stereo not given) | 9.04% (inactive) |
| CC(C)(C)C1COc2ccccc2N1C(=O)c1cccc(Cl)c1 (stereo not given) | -1.18% (inactive) |
| C/C=C/c1ccc2c(c1)O[C@@H](CN(C)C(=O)Nc1cccc(F)c1)[C@H](C)CN([C@H](C)CO)S2(=O)=O | 5.7% (inactive) |
| Cc1cc2c(s1)Nc1ccccc1N=C2N1CCN(C)CC1 | -19.3% (inactive) |
| CCN[C@H]1CN(CCCOC)S(=O)(=O)c2sc(S(N)(=O)=O)cc21 | 6.26% (inactive) |
| O=C(c1ccc2ccccc2c1)N1CCN(Cc2ccccc2)CC1 | -13.3% (inactive) |
| Cc1cccc(N2CCN(C(=O)c3c(-c4ccccc4Cl)noc3C)CC2)c1C | -18.3% (inactive) |
| NC1(C(=O)O)CC1 | 11.4% (inactive) |
| O=c1cnc2ccccc2n1CC1CCCCC1 | -4.42% (inactive) |
| Cc1cc(C)c(/C=C2\C(=O)Nc3ccccc32)[nH]1 | -18.6% (inactive) |
| Cc1cccc(N(C)S(=O)(=O)c2ccc(-c3cc(C)no3)s2)c1 | 10.6% (inactive) |
| CC(OC(=O)c1cccs1)C(=O)NC1CCCCC1C (stereo not given) | -16.4% (inactive) |
| Cc1cc(C(=O)N/N=C/c2ccc([N+](=O)[O-])cc2)c2ccccc2n1 | -25.6% (inactive) |
| CN(C)c1ccc2c(c1)[C@@H]1C[C@@H](CC(=O)NCc3ccc(Oc4ccccc4)cc3)O[C@H](CO)[C@@H]1O2 | -15.5% (inactive) |
| CCN(CC(=O)Nc1cc(Cl)ccc1-n1cncn1)Cc1nc2ccccc2c(=O)[nH]1 | -9.39% (inactive) |
| Cc1cc(C(=O)N2CC=C(c3ccccc3)CC2)c2ccccc2n1 | -29.1% (inactive) |
| CCN(C(=O)COC(=O)c1cc2c(s1)CCCC2)c1c(N)n(Cc2ccccc2)c(=O)[nH]c1=O | -4.95% (inactive) |
| O=S(=O)(Nc1ccc(F)cc1Cl)c1ccc(-c2cnc(C3CC3)o2)cc1 | -20.5% (inactive) |

| SMILES | activity change, negative = cytotoxicity |
| --- | --- |
| COc1ccccc1NS(=O)(=O)c1cc(-c2cnc(C3CC3)o2)ccc1C | -17.7% (inactive) |
| CC(C)c1cccc(-c2csc(C(O)c3ccco3)n2)c1 (stereo not given) | -11.9% (inactive) |
| COc1ccc(OC)c(-c2nnc3n2N=C(c2ccc(OC)c(OC)c2)CS3)c1 | -34.3% (inactive) |
| Cc1cc(N2CCCC2)c(F)cc1/C=C\[N+](=O)[O-] | -34.7% (inactive) |
| NS(=O)(=O)c1ccc2nc(NC(=O)c3ccc4c(c3)OCCO4)sc2c1 | 4.38% (inactive) |
| C/C=C/c1ccc([C@@H]2[C@H](CO)N(CC3CC3)[C@H]2CNC(=O)c2ccccc2)cc1 | -25.2% [at 23.5 µM] (inactive) |
| CCOc1ccc(S(=O)(=O)N2CCCCC2)cc1NC(=O)c1ccccc1 | 18.5% (inactive) |
| COc1ccc(-c2nc(-c3cccc(C)c3)no2)cc1OC | -1.21% (inactive) |
| Nc1ccc(S(=O)(=O)Nc2cnc3ccccc3n2)cc1 | -11.6% (inactive) |
| COc1ccc(S(=O)(=O)Cc2ccc(C(=O)N3CCN(c4cccc(C)c4)C(C)C3)o2)cc1 (stereo not given) | -11.2% (inactive) |
| Cc1ccccc1OCC(=O)OCC(=O)NCCc1ccccc1 | 21% (inactive) |
| COC(=O)C[C@@H]1CC[C@@H]2[C@H](COc3ccc(NC(=O)c4cc(C)on4)cc3C(=O)N2C)O1 | -12.3% (inactive) |
| CC(=O)N1Cc2cc(C(=O)NCC(F)(F)F)nc(-c3cccc(-c4cccnc4)c3)c2[C@@H]1CCO | -7.78% (inactive) |
| CN(Cc1c(F)cccc1Cl)C(=O)c1ccc(NC(=O)CC2SC(N3CCCCC3)=NC2=O)cc1 (stereo not given) | -8.12% (inactive) |
| Cc1noc(NS(=O)(=O)c2ccc(N/C=C\C(=O)c3ccccc3)cc2)c1C | -5.75% (inactive) |
| COc1cc(OC)cc(C(=O)NC(=S)Nc2ccc3oc(=O)ccc3c2)c1 | 7.96% (inactive) |
| O=C(c1[nH]ncc1-c1ccc(Cl)cc1)C1CO1 (stereo not given) | -2.79% (inactive) |
| Cc1cc2nnc(SCC(=O)NCc3ccco3)n2c2ccccc12 | 10.6% (inactive) |
| S=C(NCc1ccco1)NCC1CCCO1 (stereo not given) | -18.5% (inactive) |
| CCCCC1(C2CCCC2)NC(=O)NC1=O (stereo not given) | 5% (inactive) |
| CNS(=O)(=O)c1cccc(C(=O)OCC(=O)c2cc(C)n(CC3CCCO3)c2C)c1 (stereo not given) | 7.11% (inactive) |
| O=Cc1ccccc1OCc1ccc2c(c1)OCO2 | 1.7% (inactive) |
| CCOC1=C2[C@@H](CN(S(=O)(=O)c3ccc(C)cc3)[C@H]2c2ccc(Cl)cc2)[C@H]2C(=O)N(c3ccccc3)C(=O)[C@H]2C1 | -5.52% (inactive) |
| COc1cc(C(=O)c2cocc2C(=O)c2ccc3c(c2)OCO3)cc(OC)c1OC | -22.8% (inactive) |
| COc1ccc(N(C)S(=O)(=O)c2cccc(C(=O)NCC3CCCCC3)c2)cc1 | -13.4% (inactive) |

| SMILES | activity change, negative = cytotoxicity |
| --- | --- |
| COCCNC(=O)C1CCCN(C(=O)c2ccc3sccc3c2)CC1 (stereo not given) | -0.219% (inactive) |
| COCC(=O)N1C[C@@H]2[C@H](c3ccccc31)[C@H](CO)N2Cc1ccc(OC)cc1 | 11.1% (inactive) |
| COc1ccc2c3c([nH]c2c1)[C@H](CO)N(C(=O)Nc1ccc(F)cc1)CC31CCN(S(=O)(=O)c2ccccc2)CC1 | -4.51% (inactive) |
| COc1ccc2c(c1)[nH]c1c(=O)n(/N=C/c3ccc(OC)c(CN4CCCC4)c3)cnc12 | -6.55% (inactive) |
| COc1ccc2c3c(n(C)c2c1)[C@H](CO)NCC31CCN(Cc2cc(-c3ccccc3)on2)CC1 | -16.1% (inactive) |
| CCCNC(=O)N1CC2(CN(CC3CCCCC3)C2)c2c(n(C)c3cc(OC)ccc23)[C@H]1CO | -7.75% (inactive) |
| Cc1sc(NC(=S)NC(=O)CCc2ccccc2)c(C(N)=O)c1C | -30.3% (inactive) |
| COCCNC(=O)NC12CC3(C)CC(C)(CC(C)(C3)C1)C2 | -11.8% (inactive) |
| COc1ccccc1C(=O)Nc1onc(C)c1C#N | -24.7% (inactive) |
| COc1cccc(N2CCN(C(=O)c3ccc(CS(=O)c4ccc(Cl)cc4)o3)CC2)c1 (stereo not given) | -27.7% (inactive) |
| COc1cccc(CNC(=O)CSc2nc3ccc(C)cc3[nH]2)c1 | 3.46% (inactive) |
| CC(C)(C)c1csc(NC(=O)Cc2cccs2)n1 | -22.9% (inactive) |
| CN1CCN(C(=O)c2ccc(CN(c3ccccc3)S(=O)(=O)c3ccccc3)cc2)CC1 | 4.86% (inactive) |
| Cc1ccc(S(=O)(=O)N[C@H](C(=O)OCC(=O)NC(=O)C2CCCCC2)C(C)C)cc1 | 2.53% (inactive) |
| CC(C)c1ccc(NC(=O)CN2C(=O)NC3(CCCCCCC3)C2=O)cc1 | -33% (inactive) |
| CSc1ccccc1NC(=O)COC(=O)CCC(=O)c1ccc(F)cc1 | -16.4% (inactive) |
| CC(=O)OCCn1c2nc(=O)[nH]c(=O)c-2nc2cc(C)c(C)cc21 | -13.6% (inactive) |
| COc1cccc(NC(=O)N(C)C[C@H]2OCc3ccccc3-c3c(n(C)c4ccccc34)C(=O)N([C@H](C)CO)C[C@H]2C)c1 | 0.205% (inactive) |
| O=C(c1[nH]ncc1-c1cccc(Br)c1)C1CO1 (stereo not given) | 1.28% (inactive) |
| CC(C)CCNC(=O)C(=O)Nc1ccc2c(c1)N(S(=O)(=O)c1cccs1)CCC2 | -1.58% (inactive) |
| CCOC(=O)C1=CN(Cc2cccc(I)c2)S(=O)(=O)N(C)C1C (stereo not given) | -1.74% (inactive) |
| CC(C)c1nc2oc3c(NCCO)ncnc3c2c2c1COC(C)(C)C2 | -2.05% (inactive) |
| COc1ccc(-c2cnc3c(NC=O)cc(-c4ccccc4)cn23)cc1OC | -26.2% (inactive) |
| COc1cc(-c2cnc3c(NC=O)cc(-c4cccc(C(F)(F)F)c4)cn23)cc(OC)c1OC | -1.54% (inactive) |
| O=CNc1cc(-c2ccc(C(=O)NC3CC3)cc2)cn2c(-c3ccccc3)cnc12 | -21.5% (inactive) |
